HEK293 tox: cytotoxicity counter-screen for GLP-1 receptor inverse agonists; HEK293 cAMP-luciferase reporter cells, luminescence, 24 h; Potency, µM (highest dose often 38.3 µM), hits mostly inhibitors; hit rate 0.13% among 410,000;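 note: loss of luciferase light is scored as toxicity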
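To flag toxic compounds, the library was rerun on cells for 24 hr at 37 deg C and 5% CO2. Viability-linked luminescence was captured 12 min after adding luciferase detection reagent.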
GLP-1R agonist: GLP-1 receptor (human) agonism. AID 624172. HEK293 GLP-1R CRE-luciferase, luminescence, 4-6 h; cells express a hypersensitive GLP-1R form. hit rate 0.007% among 380,000. P43220. Potency, µM (top dose mostly 45.6 µM), most hits filed as activators
Target sequence (P43220 whole entry, looked up): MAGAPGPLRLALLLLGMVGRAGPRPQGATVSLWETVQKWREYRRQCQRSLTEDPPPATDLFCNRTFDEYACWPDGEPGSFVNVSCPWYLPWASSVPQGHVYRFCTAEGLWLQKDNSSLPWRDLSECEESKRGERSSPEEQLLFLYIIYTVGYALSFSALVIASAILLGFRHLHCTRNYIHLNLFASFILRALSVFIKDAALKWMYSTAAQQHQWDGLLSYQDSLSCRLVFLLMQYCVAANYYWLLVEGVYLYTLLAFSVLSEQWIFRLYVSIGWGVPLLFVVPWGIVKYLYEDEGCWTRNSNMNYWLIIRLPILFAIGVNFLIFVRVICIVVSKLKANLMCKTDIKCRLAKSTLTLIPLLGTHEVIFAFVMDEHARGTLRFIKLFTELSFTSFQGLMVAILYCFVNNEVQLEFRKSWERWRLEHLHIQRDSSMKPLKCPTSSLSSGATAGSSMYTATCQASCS
PTHR1 agonist: activates the human parathyroid hormone receptor PTHR1 | Q03431 | HEK293 GP2 PTHR1 cells, GloSensor cAMP luminescence, 1 h | Potency, µM (series often up to 115 µM), hits mostly activators | hit rate 0.075% among 410,000 | AID 743266; note: nearly all actives have a fitted effect of over 55% in size
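HEK-293-derived GP2 cells expressing PTHR1 and a GloSensor cAMP reporter, 3,000/well, plated overnight, given luciferin plus IBMX (each 0.5 mM as added) for 1 h at 37 °C, then compound for 1 h at 37 °C. Luminescence was read after 15 min at room temperature.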
GLP1R inv ag: inverse agonists of human GLP-1 receptor | P43220 | HEK293 GLP-1R CRE-luciferase, luminescence, 24 h; GLP-1R form is constitutively active | Potency, µM (series often up to 38.3 µM), hits mostly inhibitors | hit rate 1.6% among 410,000; note: nearly all actives have a fitted effect of over 55% in size
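Luminescence readout: a drop in cAMP-driven luciferase signal flags inverse agonism at a constitutively active GLP-1R stably expressed in HEK293. Compound exposure lasted 24 hr at 37 deg C, 5% CO2.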
A number is an active result; - = inactive; ? = inconclusive; . = no result given. Most compounds without a hit are left out; they make up all but 1.7% or so of the library. Calls come from the whole dose curve; as a rule, active = well fitted curve in the direction sought with a large enough effect; inconclusive = small, poorly fitted or top-dose-only effect, or another doubt; inactive = no such curve, though single readings can be large; an effect the other way counts as inactive or inconclusive.

SMILES	HEK293 tox	GLP-1R agonist	PTHR1 agonist	GLP1R inv ag
CC(CN1CCNCC1)(NS(=O)(=O)c1ccccc1)c1ccccc1 (stereo unspecified)	?	-	-	3.55µM
O=P(Nc1cccc(Cl)c1)(Oc1ccccc1)Oc1ccccc1	-	-	-	8.91µM
COc1cccc(NP(=O)(Oc2ccccc2)Oc2ccccc2)c1	-	-	-	5.01µM
COC(=O)C1=C(c2ccc(OCc3ccccc3)cc2)C[C@@H]2CC[C@H]1N2C(=O)NCc1ccc(OC)c(OC)c1	-	-	-	-
O=C(CN1CCNCC1)N1CCOCC1	-	-	-	-
CCCCOc1ccccc1C1CC(=O)Nc2cc(C)c(C)cc21 (stereo unspecified)	?	.	-	12.6µM
COc1ccc2[nH]c(C)c(CCNCc3cc(OC)c(OC)c(OC)c3)c2c1	-	-	-	?
COc1cccc(C(=O)CCN[C@@H](C)[C@H](O)c2ccccc2)c1	.	-	.	.
COc1ccc(C(=O)Oc2c(Sc3ccccc3)c(C)nn2-c2ccccc2)c(OC)c1	?	.	-	12.6µM
CCCCn1c(O)c(C=NC2CC3CCC2(C)C3(C)C)c(=O)[nH]c1=O (stereo unspecified)	-	-	-	5.62µM
Cc1ccccc1-n1c(/C=C/c2ccc(O)cc2)nc2ccccc2c1=O	-	.	-	11.2µM
COc1cccc(OC)c1C(=O)NC(=S)N1CCN(c2ccc(C(F)(F)F)cc2[N+](=O)[O-])CC1	?	-	-	?
COC(=O)C1=C(c2ccccc2OCc2ccccc2)C[C@@H]2CC[C@H]1N2C(=O)NCCc1ccc(F)cc1	-	-	-	22.4µM
CC(C)c1ccc(Oc2cccc3c2S(=O)(=O)N(C2CCCC2)CC(COCc2ccccc2)O3)cc1 (stereo unspecified)	-	-	-	5.62µM
COC(=O)C1=C(c2cc3ccccc3s2)C[C@@H]2CC[C@H]1N2C(=O)NC1CC1	-	-	-	-
CSc1ccccc1C(=O)C1CCCN(Cc2cccc(C)n2)C1 (stereo unspecified)	?	-	-	11.2µM
NNC(=O)c1ccc(OCC2CC(c3ccc(Cl)cc3)=NO2)cc1 (stereo unspecified)	12.6µM	-	-	12.6µM
O=C(Cc1ccc(Br)cc1)NCc1ccccc1	?	-	-	?
COC(=O)C1=C(c2ccccc2OCc2ccccc2)C[C@@H]2CC[C@H]1N2C(=O)NCc1ccccc1	-	-	-	?
C[C@]12CC[C@@H]3c4ccc(OC(=O)N(CCCl)CCCl)cc4CC[C@@H]3[C@H]1CC[C@@H]2OP(=O)(O)O	.	-	.	.
COc1cc(/C=C2\SC(=S)N(Nc3ncc(C(F)(F)F)cc3Cl)C2=O)ccc1O	?	-	-	10µM
COC(=O)[C@@H]1[C@@H](C(=O)OC)C2(c3ccccc3-c3ccccc32)N(c2ccc(Cl)cc2)N1C#N	-	-	-	3.98µM
C=C(C)[C@@]12OC3(c4ccccc4)O[C@@H]1C1[C@@H]4O[C@]4(CO)[C@@H](O)[C@]4(O)C(=O)C(C)=C[C@H]4[C@@]1(O3)[C@H](C)[C@H]2OC(=O)/C=C/C=C/c1ccccc1 (stereo partly specified)	-	-	-	2.82µM
CCCOc1cccc(C(=O)Nc2cc(-c3nc4ccccc4[nH]3)ccc2C)c1	?	.	-	?
COc1ccc(C(=O)Nc2ccc(-c3cc(C(F)(F)F)nn3-c3ccccc3)cc2)cc1OC	-	.	-	?
SMILES	HEK293 tox	GLP-1R agonist	PTHR1 agonist	GLP1R inv ag
CC(=O)Nc1cccc(-c2ccnc3c2CC(C(=O)NCc2ccco2)O3)c1 (stereo unspecified)	-	-	-	?
CCn1c(N2CCN(C(=O)C34CC5CC(CC(C5)C3)C4)CC2)nc2ccccc21	?	-	-	2µM
CCCCCCCCN1C(=O)[C@H](CC(=O)NCCc2ccccc2OC)C[C@@]2(C(=O)OC)CCCCC=C12	-	-	-	?
COC(=O)C1=C(c2cc3ccccc3o2)C[C@@H]2CC[C@H]1N2C(=O)NCc1ccc(F)cc1	-	-	-	11.2µM
COC(=O)C[C@]1(C(=O)OC)CN(C#N)N(c2ccc(Cl)cc2)C12c1ccccc1-c1ccccc12	1.12µM	-	-	?
CCC[C@@H](CN[C@@H](CNC)[C@H](C)CC)NCC1CCC(C(C)(C)C)CC1 (stereo partly specified)	?	-	-	10µM
CCOC(=O)c1ccc(N2C(=O)c3[nH]nc(-c4ccccc4)c3C2c2ccc(CC)cc2)cc1 (stereo unspecified)	?	-	-	11.2µM
CCc1ccc(OCC(=O)NC(NC(=S)Nc2ccccc2)C(Cl)(Cl)Cl)cc1 (stereo unspecified)	?	-	-	3.98µM

Screening data as filed in PubChem BioAssay.
